Reference: PubChem BioAssay AID504834 (National Center for Advancing Translational Sciences (NCATS), 2011)
About 22,000 (6.9%) of roughly 320,000 compounds were called active. Inconclusive results (about 27%) are left out. The call rests on the fitted dose curve; in most records, active means well fitted inhibition curve with a large enough effect; inconclusive means small, poorly fitted or top-dose-only effect, or another doubt; inactive means no such curve, though single readings can be large or run the other way. Shown is part of a subset that was picked to be rich in actives. A call without a number means that no potency is given here.

Assay: Primary qHTS for delayed death inhibitors of the malarial parasite plastid, 96 hour incubation
Settings: P. falciparum luciferase reporter growth; series mostly up to 28.7 µM
From the text: The goal of this screen is to discover new antimalarial compounds that act by inhibiting the development of the apicoplast in the malarial parasite Plasmodium falciparum. The biochemical processes that make this organelle essential for erythrocytic stage parasites are not well understood. However, antibiotics such as azithromycin and tetracycline, which target the apicoplast translational machinery, have a potent antimalarial effect.
We have developed a cell-based assay that measures parasite growth based on the expression of an integrated copy of a firefly luciferase reporter. To detect small molecules that cause this "delayed death" phenotype, erythrocytes infected with the luciferase-expressing parasites were incubated with compounds for either one or two generations, corresponding to 48 and 96 hours, respectively. Compounds that inhibit parasite growth in the second generation, but not the first, should be enriched in antimalarials that target the apicoplast. Growth inhibition is detected by a decrease in luciferase activity.
Assay Provider: David Fidock and Eric Ekland, Columbia University
Keywords: NIH Roadmap, MLPCN, MLI, MLSMR, qHTS, NCGC, qHTS, malaria, luciferase, viability
Four microliters of infected erythrocytes (2% hematocrit, 0.05% parasitemia final concentration) in culture medium were dispensed and the plates incubated for 96 hours at 37 C in 5% CO2. Two microliters of luciferase detection reagent was added and luminescence was detected by a ViewLux (PerkinElmer) reader.
Potency means the concentration at half of the fitted maximal effect.

Structure (SMILES) | Potency
CN(C)CCN(C(=O)CN1C(=O)c2ccccc2C1=O)c1nc2cc3c(cc2s1)OCCO3 | inactive
CC1(C)Cc2cccc(OCC(=O)N3CCN(c4ccc([N+](=O)[O-])cc4)CC3)c2O1 | 5.22 µM (active)
COC(=O)C1=C(N)Oc2cc(C)oc(=O)c2C1c1cccnc1 (stereo unspecified) | inactive
CCOc1ccc(NC(=S)N2CCCCCC2)cc1 | inactive
Cn1cc(C(=O)c2ccc(Cl)cc2Cl)cc1C(=O)NN | inactive
CC(C)CN(C(=O)CSc1nncn1C)C1CCS(=O)(=O)C1 (stereo unspecified) | inactive
O=C(OCC(=O)N1CCOCC1)c1ccc(N2CCOCC2)c([N+](=O)[O-])c1 | inactive
CCCC(C(=O)OCCN(CC)CC)(c1ccccc1)c1ccccc1 | 10.7 µM (active)
CC(C)c1ccc(C(=O)OC2CCOC2=O)cc1 (stereo unspecified) | inactive
CCCc1cc(C(=O)N2CCCC(CO)(CCCc3ccccc3)C2)n(C)n1 (stereo unspecified) | inactive
COc1ccc2c(c1)N(C)/C(=C1/SC(=S)N(NC(C)=O)C1=O)S2 | inactive
C#CCOCCOCCOCCNc1nc(N2CCN(C(=O)[C@H](C(C)C)n3cc(CCO)nn3)CC2)nc(N2CCN(C(=O)[C@H](C(C)C)n3cc(CCO)nn3)CC2)n1 | inactive
O=C(NCCCn1ccnc1)c1cc(-c2ccccc2)on1 | inactive
CCCSc1nc2c(c(=O)n(C)c(=O)n2C)n1Cc1ccc(C)cc1 | 13.1 µM (active)
CCCCOC(=O)Cn1c(=O)n(CC(=O)OCCCC)c2cc(C)ccc21 | inactive
O=C(Cn1c(=O)n(Cc2ccco2)c(=O)c2ccccc21)NCC1CCCO1 (stereo unspecified) | inactive
Cc1cc(/C=N/Nc2ccc([N+](=O)[O-])cn2)c(C)n1-c1cccc(C(=O)O)c1 | inactive
Cc1ccc(-n2c(-c3ccc(Cl)cc3)n[nH]c2=S)cc1 | inactive
CCC(=O)c1ccc(OCC(=O)OCC(=O)N2CCc3ccccc3C2)cc1 | inactive
Cc1cccc(S(=O)(=O)CC(=O)Nc2nc(-c3ccccc3)cs2)c1 | inactive
COc1cc(OC)cc(-c2c(-c3ccc(F)cc3)c3cc(-c4ccc5cc[nH]c5c4)ccc3n2C)c1 | 5.22 µM (active)
O=C(COc1ccc2c(c1)CCC2)N1CCN(c2ccc(F)cc2)CC1 | inactive

Structure (SMILES) | Potency
CCN1CCN(C(=O)c2ccc(CN(c3ccc(C)c(C)c3)S(C)(=O)=O)cc2)CC1 | 10.4 µM (active)
COc1ccc(CC(=O)NCC(=O)N/N=C/c2cc(Br)ccc2OC)cc1 | inactive
O=C(Cc1ccccc1)N1N=C(c2ccncc2)CC1(O)C(F)(F)F (stereo unspecified) | 13.1 µM (active)
Cc1cc([N+](=O)[O-])ccc1NC1CCCC1 | inactive
O=C(NCc1ccccc1)C1=C[C@@H](c2ccc(C(F)(F)F)cc2)C[C@@H](OCc2ccc(CO)cc2)O1 | 4.65 µM (active)
COc1cc(Cl)ccc1OCc1cc(C(=O)N2CC[C@@H]3CCCC[C@H]3C2)no1 | inactive
COC(=O)C1C(=O)NCC1c1ccc(C)cc1 (stereo unspecified) | inactive
COc1cccc(CN(C)CC2CCCN(CCc3ccc(Cl)cc3)C2)c1OC (stereo unspecified) | 2.94 µM (active)
C#CCOCCOCCOCCNc1nc(N2CCN(C(=O)Cn3cc(CCCCN)nn3)CC2)nc(N2CCN(C(=O)[C@H](CCCCN)n3cc(CCC(=O)O)nn3)CC2)n1 | inactive
COc1ccc(C(=O)COC(=O)Cn2cnc3c2c(=O)n(C)c(=O)n3C)c(OC)c1 | inactive
COc1ccc(-c2cc(C(=O)NCCCn3ccnc3)no2)cc1 | 8.28 µM (active)
COc1ccc(C(=O)NC2CC(C)(C)NC(C)(C)C2)cc1OC | inactive
Cc1cc(C(F)(F)F)nn1CC(=O)N1CCCC1 | inactive
Cc1coc2c1c(C)cc1oc(=O)c(CC(=O)NCC(=O)N[C@H](C(=O)O)C(C)C)c(C)c12 | inactive
COc1cccc(-c2nnc(NC(=O)c3ccc(S(=O)(=O)N(CC(C)C)CC(C)C)cc3)o2)c1 | 1.65 µM (active)
CCOC(=O)N1CCC(N2Cc3cccc(C(=O)Nc4c(C)cccc4CC)c3C2=O)CC1 | inactive
COc1cc(NC(=O)c2ccccc2)c(OC)cc1NC(=O)Cc1ccccc1 | inactive
COc1ccccc1NC(=S)N1CCN(C(c2ccccc2)c2ccccc2)CC1 | inactive
CCC(=O)N1CCCc2ccccc21 | inactive
CCCc1cc(=O)oc2c(C)c(OCC(=O)Nc3ccccn3)ccc12 | inactive
Cc1ccc(-c2csc(NNC(=O)c3ccccc3)n2)cc1 | 3.7 µM (active)
CSc1ccc(S(=O)(=O)N2CCC(C(=O)NCc3ccncc3)CC2)cc1 | 7.38 µM (active)

Structure (SMILES) | Potency
Cc1ccccc1NC(=O)C(C)OC(=O)CCC(=O)N(CC(C)C)c1c(N)n(CC(C)C)c(=O)[nH]c1=O (stereo unspecified) | inactive
Cc1cccc(C(=O)NC(=S)N(C)C2CCCCC2)c1 | inactive
O=C(C1CCCO1)N1CCN(S(=O)(=O)c2ccc(Br)cc2)CC1 (stereo unspecified) | inactive
CCN1C(=S)N[C@@H](c2cccc(C(F)(F)F)c2)C(C(=O)OC)=C1C | inactive
Cc1ccc(-c2nnc(CN3CCN(C)CC3)o2)cc1 | inactive
Cc1ccc(CN(Cc2cccnc2)C(=S)Nc2cccc(Cl)c2C)cc1 | inactive
CS(=O)(=O)c1ccc(Cl)c(NC(=O)COC(=O)c2ncc(Cl)c(Cl)c2Cl)c1 | inactive
Cc1ccc(S(=O)(=O)NNC(=S)NC(C)(C)C)cc1 | inactive
CC(=O)c1c(C)[nH]c(C(=O)OCC(=O)Nc2c(C)n(C)n(-c3ccccc3)c2=O)c1C | inactive
COc1ccc(-c2cc(C(=O)N(C)Cc3ccccc3)c3ccccc3n2)cc1 | inactive
COc1ccc2c(C)cc3nnnn3c2c1 | inactive
O=C(NCCCn1ccnc1)c1cc(Br)c(Br)s1 | inactive
COc1ccc(C(=O)c2c(C)c(CCC#N)n3ccccc23)c(OC)c1 | inactive
COc1ccc(-c2n[nH]c3c2CN(C(=O)c2ccc(F)cc2)CC3)cc1 | inactive
CCOC(=O)c1cccc(NC(=O)CCc2nnc3ccc(N4CCOCC4)nn23)c1 | inactive
CCOc1ccc(NC(=O)COC(=O)C2CCC(=O)N2)c([N+](=O)[O-])c1 (stereo unspecified) | inactive
Cc1c(C(=O)NC(C)C2CC3CCC2C3)cccc1[N+](=O)[O-] (stereo unspecified) | inactive
O=C(Nc1cccc(NC(=O)c2ccc(Br)cc2)c1)c1ccccc1 | inactive
Cc1csc(NC(=O)c2ccc(-c3ccc(Cl)cc3Cl)o2)n1 | 4.65 µM (active)
C=CCn1c(SCC(=O)NC(=O)Cc2ccccc2)nc2ccccc2c1=O | inactive
CCCNC(=O)NCc1ccc(N2CCCC2=O)cc1 | inactive
Cc1ccc(S(=O)(=O)N2CCC(C(=O)N[C@@H](C)C(=O)NCc3ccco3)CC2)cc1 | inactive
